PubChem BioAssay AID1851 (National Center for Advancing Translational Sciences (NCATS), 2009)
The whole screen tested about 16,000 compounds, of which about 2,600 (16%) were called active. About 20% were inconclusive and are not listed. Calls come from the whole dose curve; as a rule, active = well fitted curve in the direction sought with a large enough effect; inconclusive = small, poorly fitted or top-dose-only effect, or effect the other way; inactive = no such curve, though single readings can be large or run the other way. Not all results are given here. Some compounds were tested as several samples or in several runs, with calls that do not always agree.

What follows are molecules tested against Cytochrome P450 2D6 (Homo sapiens) (UniProt P10635) (assay: Cytochrome panel assay with activity outcomes). Conditions: recombinant CYP, pro-luciferin dealkylation, luminescence, p450-cyp2d6; series mostly up to 57.1 µM.
% is set by controls: 0 for no effect and ±100 for the full control effect.

Sequence of Cytochrome P450 2D6 (Homo sapiens) (P10635 whole entry, looked up): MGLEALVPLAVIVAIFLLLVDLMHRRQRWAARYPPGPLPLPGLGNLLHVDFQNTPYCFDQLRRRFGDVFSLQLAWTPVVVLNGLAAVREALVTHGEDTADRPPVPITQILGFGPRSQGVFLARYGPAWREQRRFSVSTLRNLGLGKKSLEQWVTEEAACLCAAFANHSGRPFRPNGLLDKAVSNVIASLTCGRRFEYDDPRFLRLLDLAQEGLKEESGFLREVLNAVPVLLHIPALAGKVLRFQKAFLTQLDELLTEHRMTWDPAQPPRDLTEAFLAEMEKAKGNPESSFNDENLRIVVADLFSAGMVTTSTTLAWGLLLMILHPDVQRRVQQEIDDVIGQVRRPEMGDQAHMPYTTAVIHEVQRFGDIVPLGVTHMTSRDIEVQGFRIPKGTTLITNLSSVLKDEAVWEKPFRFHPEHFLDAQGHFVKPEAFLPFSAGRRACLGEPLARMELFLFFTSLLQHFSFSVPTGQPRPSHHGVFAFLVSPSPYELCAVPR

activity, negative = inhibition, inactive:
CC(C)(C)c1ccc(OCC(=O)O)c(Cl)c1 12.8% [at 11.4 µM]
CO[C@H]1COC(=O)C/C=C\[C@H](C)[C@@H](NS(=O)(=O)c2ccc(C)cc2)COC(=O)C/C=C\[C@@H]1C 3.82% [at 11.4 µM]
CC(C)CO/N=C1/C[C@@H](O)[C@@H](O)[C@@H]2[C@@H]3C(=O)N(Cc4ccc5c(c4)OCO5)C(=O)[C@H]3CC[C@@H]12 -15.9% [at 11.4 µM]
COc1ccc(COC(=O)N/N=C2/C[C@@H](O)[C@@H](O)[C@@H]3[C@@H]4C(=O)N([C@@H](C)c5ccccc5)C(=O)[C@H]4CC[C@@H]23)cc1 -8.23% [at 11.4 µM]
CCCCNc1ccc(C(=O)OCCOCCOCCOCCOCCOCCOCCOCCOCCOC)cc1 -0.114% [at 25.6 µM]
Cn1c(=O)c2[nH]c(/N=N\N3CCN(CCO)CC3)nc2n(C)c1=O 3.89% [at 11.4 µM]
COC(=O)[C@H](CCSC)NC(=O)C/C=C\[C@@H](C)CO 4.64% [at 11.4 µM]
CN(CCC(=O)O)S(=O)(=O)c1ccccc1 4.74% [at 11.4 µM]
CC(C)(C)C(=O)OCOC(=O)[C@@H]1N2C(=O)[C@@H](NC(=O)[C@H](N)c3ccccc3)[C@H]2SC1(C)C -5.86% [at 25.6 µM]
Cc1c(Nc2ncccc2C(=O)O)cccc1C(F)(F)F 6.69% [at 25.6 µM]
CN(C)CCO[C@](C)(c1ccccc1)c1ccccn1 -17.4% [at 25.6 µM]
O=C(O)c1cc(-c2ccc(-c3ccc(-c4cc(C(=O)O)c5cc(Cl)ccc5n4)cc3)cc2)nc2ccc(Cl)cc12 16.7% [at 11.4 µM]
O=C(O)CCc1ccc(-c2ccccc2)[nH]1 3.02% [at 11.4 µM]
COc1ccc2c3c([nH]c2c1)[C@@H]1C[C@@H]2[C@@H](C[C@H](O)[C@H](OC)[C@H]2C(=O)O)CN1CC3 3.02% [at 25.6 µM]
CC(C)=C[C@H]1[C@@H](C(=O)Oc2ccccc2C(C)C)C1(C)C 0.868% [at 11.4 µM]
COC(=O)[C@@H]1CC[C@H](C)[C@@H](c2ccc(C)cc2)N1C(=O)c1ccc(/C=N\O[C@@H]2O[C@H](COC(C)=O)[C@H](OC(C)=O)[C@H](OC(C)=O)[C@H]2OC(C)=O)cc1 -6.2% [at 11.4 µM]

AC50, 31.6 µM (active) and inactive:
O=C(Nc1ccc([N+](=O)[O-])cc1Cl)c1cc(Cl)ccc1O

AC50, active:
CCCCN(C)CCCNC(=O)CS(=O)Cc1nc(-c2ccc(OC)c(OC)c2)oc1C (stereo unspecified) 11.2 µM
CC(=O)c1cn(CC(=O)Nc2c(C)cccc2C)c2ccccc12 7.94 µM
CCOc1cc(C)c(S(=O)(=O)Nc2ccc3cn[nH]c3c2)cc1C 0.631 µM
O=C(Nc1cccc(C(F)(F)F)c1)N(Cc1ccc(Cl)cc1)CC(O)C(F)(F)F (stereo unspecified) 15.8 µM
O=C(Nc1nccs1)C1Cc2ccccc2CN1S(=O)(=O)c1ccc(F)cc1 (stereo unspecified) 12.6 µM
C[C@@H](C(=O)Nc1ccc2ccccc2c1)[C@H]1C[C@]1(C)[C@H](NS(=O)(=O)c1ccc2ccccc2c1)c1ccccc1 3.16 µM
CC(=O)OC[C@@H]1O[C@@H](O/N=C2/C[C@@H](O)[C@@H](O)[C@@H]3[C@H]4C(=O)N(c5ccc(F)cc5F)C(=O)[C@@H]4CC[C@H]23)[C@H](OC(C)=O)[C@H](OC(C)=O)[C@@H]1OC(C)=O 3.16 µM
CCC[C@@H]1C[C@@]1(CCC)C(NC(=O)c1ccco1)c1ccc(Cl)cc1 (stereo partly specified) 3.98 µM
Cc1ccc([C@@H](O)c2cnc(C)n2Cc2ccccc2)cc1 0.631 µM
O=S(=O)(c1ccccc1)N1CCC2(CC1)CN(Cc1ccccc1)C2 0.158 µM
c1ccc(C[C@@H](Nc2cccnc2)c2ccccc2)cc1 1 µM
COC(=O)N1CCC2(CCN(Cc3ccccc3OC)CC2)CC1 2 µM
O=C(CN(Cc1ccccc1Cl)C(=O)c1ccc(CN2CCOCC2)o1)NCC1CCCO1 (stereo unspecified) 7.08 µM
CC(C)=CCC1=C(OCC(=O)O)C(=O)c2ccccc2C1=O 3.16 µM
O=C(CSCc1cccc(Br)c1)N/N=C/c1ccc2c(c1)OCO2 2 µM
CC(=O)OC[C@@H]1O[C@H](C/C=N\O[C@@H](C)CN2CCCc3nc(C)c(C)cc32)C=C[C@@H]1OC(C)=O 3.16 µM
CCOC(=O)c1sc(NC(=O)CSc2n[nH]c(-c3ccc(Cl)cc3Cl)n2)c(C#N)c1C 28.2 µM
O=C(OCC(=O)c1ccc([N+](=O)[O-])cc1)/C(=C\c1ccc(Cl)cc1)NC(=O)c1ccccc1 14.1 µM
O=C(c1cnccn1)N1CCC2(CC1)CN(C(c1ccccc1)c1ccccc1)C2 6.31 µM
C/C(=C\C(=O)c1ccc(Br)cc1)NCc1ccc2c(c1)OCO2 7.94 µM
CCc1ccc(C2=Nn3c(nnc3-c3cccs3)SC2)cc1 2.82 µM
Cc1cc(N)c2ccccc2[n+]1CCCCCCCCCCCCCC[n+]1c(C)cc(N)c2ccccc21 7.94 µM

AC50, inactive:
Cc1noc(C)c1C(=O)N1CCC2(CCCN(c3ccncc3)C2)CC1
O=C(Cc1ccccc1)N/N=C\c1ccc(Br)o1
Cc1cc(C(=O)N/N=C/c2cccc([N+](=O)[O-])c2)c(C)o1
COC(=O)Cn1cc(/C=N/NC(=O)c2ccc(C#N)cc2F)c2ccccc21
CS(=O)(=O)N1CCC2(CCN(c3cccc(-c4ccccc4)c3)CC2)CC1
COCCn1c(=O)c(-c2cccs2)nc2cnc(Oc3ccccc3)nc21
O=C(O)c1cc(=O)cc(C(=O)O)[nH]1
CCN(/C=N/c1sc2c(c1C#N)CCCCC2)CC
CCC(C)NC(=O)NC(=O)N(C1CCCCC1)S(C)(=O)=O (stereo unspecified)
CC(C)n1c(=O)c2c(O)cc(=O)oc2c2ccccc21
CCN(CC)c1ccc(C(=O)OCc2cc(=O)oc3cc(O)ccc23)cc1
COc1ccc2sc3ccccc3c(=O)c2c1OC
C[C@@](N)(C(=O)O)c1ccc(S(=O)(=O)O)cc1
COCCn1c(=O)cnc2cnc(Oc3ccccc3)nc21
Cc1cc(C)n(-c2nc(NC(C)C)nc(NC(C)C)n2)n1
NC(=O)C1=CN([C@@H]2O[C@@H](COP(=O)(O)OP(=O)(O)OC[C@@H]3O[C@H](n4cnc5c(N)ncnc54)[C@@H](OP(=O)(O)O)[C@@H]3O)[C@H](O)[C@@H]2O)C=CC1
CC1Cc2ccccc2N1C(=O)CCN1C(=O)C2C3C=CC(C3)C2C1=O (stereo unspecified)
O=C(CCc1ccccc1)Nc1ncn[nH]1
CS(=O)(=O)N1CCC[C@@]2(CCN(c3ccncc3)C2)C1
Cc1ccc(C(=O)NC2CCCCCC2)cc1N1CCCC1=O
COc1ccc(NC(=O)COc2ccc(CNCCCN3CCOCC3)cc2OC)cc1
COc1ccc2c(OC)c3ccoc3nc2c1OC
COCC(=O)N1CCC2(CCCN(C(=O)Nc3cccc(C#N)c3)C2)CC1
Cc1ccc(-c2csc(C(C#N)=C3CCCC3)n2)cc1
Clc1ccc(-c2nnc(-c3ccc(Br)cc3)c(N3CCSCC3)n2)cc1
CC(C)Cn1c(-c2nn(C)cc2Cl)n[nH]c1=S
CN1CCN(c2ncc3nc(-c4cccs4)c(=O)n(-c4ccccc4)c3n2)CC1
CN(c1ccc(C(=O)NC2CC3CCC2C3)cc1)S(C)(=O)=O (stereo unspecified)
CCn1c(=O)c2c(nc3n2CCS3)n(C)c1=O
COc1ccc(-c2[nH]c(-c3ccc(C(=O)O)cc3)nc2-c2ccccc2)cc1
COc1cccc(/C(O)=C2/C(=O)C(=O)N(c3ccccn3)C2c2ccc(OC)c(OC)c2)c1 (stereo unspecified)
Cc1cc2c(ncn2Cc2ccccc2)c([N+](=O)[O-])c1C
CCCCC(=O)NC(=S)Nc1cccc(NC(=O)CC)c1
CCOc1ccc(NC(=O)c2nnn(CC(=O)Nc3ccccc3OC)c2N)cc1
O=C(Nc1ncn[nH]1)c1ccc([N+](=O)[O-])cc1[N+](=O)[O-]
COc1ccc(C(Cl)=C(c2ccc(OC)cc2)c2ccc(OC)cc2)cc1
CNc1nc(C)cc(C)c1S(=O)(=O)c1ccc(C)cc1
COc1cc(Cl)c(C)cc1NC(=O)CNC(=O)Cn1cnc2ccccc2c1=O
Cc1ccc2cn[nH]c2c1NC(=S)NC(=O)c1ccccc1
O=C(O)CC[C@@H](NC(=O)c1ccccc1C(=O)O)C(=O)O
O=C(c1ccc(Cl)cc1)N1CCN(C(=O)c2ccco2)CC1
O=S(=O)(c1ccc(F)cc1)N1CCCC(CO)C1 (stereo unspecified)
COc1ccc(C2(CNC(=O)/C=C/c3ccco3)CCCC2)cc1OC
CC(=O)N1CCC2(CC1)CN(Cc1ccccc1)C2
Brc1ccccc1OCCOCCOc1cccc2cccnc12
CNc1ncnc2ccc(-c3ccccc3C#N)cc12
CSc1nnc(-c2sc(-c3ccccc3)nc2C)n1C
CN1CCN(c2cc(-c3ccccc3C(F)(F)F)ncn2)CC1
N#Cc1ccc(CN2CC[C@@]3(CCCN(C(=O)c4cc(C(F)(F)F)cc(C(F)(F)F)c4)C3)C2)cc1
CNc1ncc(C(=O)c2ccccc2)s1
COc1ccc(OC)c2[nH]c(=O)c(CCNC(=O)C3CCCCC3)cc12
C[C@]1(c2ccccc2)OC(C(=O)O)=CC1=O
C#C[C@]1(O)CC[C@H]2[C@H]3CCC4=Cc5oncc5C[C@]4(C)[C@@H]3CC[C@]21C
COc1ccc(C(=O)Nc2scc(-c3ccc(Cl)cc3Cl)c2C(N)=O)cc1
Cc1ccc(NC(=O)/C(=C/c2cccc([N+](=O)[O-])c2)NC(=O)C2CCCCC2)c(C)c1
CCN1CCc2c(sc(NC(=S)NC(=O)c3ccccc3)c2C#N)C1
CC[C@@H]1OC(=O)[C@H](C)[C@H](O[C@@H]2C[C@](C)(OC)[C@H](O)[C@H](C)O2)[C@H](C)[C@H](O[C@@H]2O[C@@H](C)C[C@@H](N(C)C)[C@@H]2O)[C@](C)(O)C[C@H](C)[C@@H]2N[C@H](COCCOC)O[C@H]([C@@H]2C)[C@]1(C)O
O=C(Nc1cccc(F)c1)N1CCC2(CC1)CCN(C(=O)c1ccco1)CC2
O=C(Nc1ccc(OC(=O)c2cccnc2)cc1)c1cccnc1
C(=N\Nc1nc(Nc2ccccc2)nc(N2CCOCC2)n1)/c1c[nH]c2ccccc12
CCOC(=O)CSc1cc(=O)n(C)c2cc(Cl)ccc12
COc1ccccc1NC(=O)C1=C(C)Nc2nc(-c3ccc(N(C)C)cc3)nn2C1c1ccncc1 (stereo unspecified)
